Measurements reported in publication PMC7826789 (International Journal of Molecular Sciences, 2021).

How the values were obtained:
Conditions in all cases: Compound Concentration (nM):1000
[1] = tested on: T1, SIK
T1 construct: gene SIK1

[2] = tested on: SLK
[3] = tested on: T2, SNARK
T2 construct: gene NUAK2

[4] = tested on: SNRK
[5] = tested on: SRC
[6] = tested on: SRMS
[7] = tested on: SRPK1
[8] = tested on: SRPK2
[9] = tested on: SRPK3
[10] = tested on: STK16
[11] = tested on: STK33
[12] = tested on: STK35
[13] = tested on: STK36
[14] = tested on: STK39
[15] = tested on: SYK
[16] = tested on: SgK110
[17] = tested on: T3, TAK1
T3 construct: gene MAP3K7

[18] = tested on: TAOK1
[19] = tested on: TAOK2
[20] = tested on: TAOK3
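Further: KINOMEscan scanMAX binding as percent activity remaining versus control; lower means stronger binding.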

SMILES | Percent Control [1] [%] | Percent Control [2] [%] | Percent Control [3] [%] | Percent Control [4] [%] | Percent Control [5] [%] | Percent Control [6] [%] | Percent Control [7] [%] | Percent Control [8] [%] | Percent Control [9] [%] | Percent Control [10] [%] | Percent Control [11] [%] | Percent Control [12] [%] | Percent Control [13] [%] | Percent Control [14] [%] | Percent Control [15] [%] | Percent Control [16] [%] | Percent Control [17] [%] | Percent Control [18] [%] | Percent Control [19] [%] | Percent Control [20] [%]
NS(=O)(=O)c1ccc(N/N=C2\C(=O)Nc3ccc(Cl)cc32)cc1 [GW280670X] | 100 | 100 | 91 | 100 | 100 | 100 | 97 | 100 | 88 | 84 | 95 | 100 | 100 | 100 | 98 | 100 | 81 | 95 | 100 | 100
COc1cc(N2CCN(C(C)C)CC2)ccc1Nc1nc(Nc2ccc(F)cc2C(=O)NC[C@@H](O)CO)c2cc[nH]c2n1 [GSK1392956A] | 100 | 100 | 66 | 87 | 100 | 100 | 99 | 99 | 100 | 85 | 1.5 | 100 | 100 | 65 | 92 | 100 | 100 | 67 | 100 | 100
CCS(=O)(=O)c1ccc(OC)c(Nc2ncc(-c3cccc(OC)c3)o2)c1 [GW580509X] | 97 | 100 | 96 | 100 | 26 | 54 | 96 | 100 | 100 | 37 | 100 | 100 | 100 | 100 | 96 | 100 | 81 | 100 | 100 | 100
CC(C)COC(=O)c1ccc2c(c1)/C(=C/Nc1ccc(S(N)(=O)=O)cc1)C(=O)N2 [GW416981X] | 100 | 100 | 13 | 100 | 100 | 100 | 100 | 100 | 100 | 6.8 | 24 | 100 | 100 | 100 | 100 | 100 | 21 | 85 | 100 | 99
COC(=O)Nc1nc2ccc(Oc3ccc(NC(=O)Nc4cc(C(F)(F)F)ccc4F)cc3)cc2s1.Cl [GW693917A] | 98 | 68 | 86 | 100 | 54 | 92 | 86 | 90 | 74 | 76 | 44 | 86 | 100 | 87 | 98 | 100 | 5.8 | 84 | 86 | 93
CC1=C(C(=O)Nc2ccc3[nH]ncc3c2)C(c2ccc3ccccc3c2)CC(=O)N1 (centres unmarked) [GSK270822A] | 100 | 83 | 7.1 | 95 | 74 | 100 | 85 | 100 | 100 | 88 | 95 | 99 | 100 | 71 | 74 | 100 | 81 | 76 | 96 | 93
CN(C)CCNC(=O)Nc1ccc(N(C)c2ccnc(Nc3ccc(CS(C)(=O)=O)cc3)n2)cc1.Cl [GW830900A] | 74 | 42 | 43 | 77 | 100 | 95 | 17 | 100 | 7.7 | 30 | 85 | 14 | 70 | 78 | 97 | 47 | 48 | 80 | 86 | 89
C[C@@H](Oc1cc(-n2cnc3ccc(OC4CCN(C)CC4)cc32)sc1C(N)=O)c1ccccc1Cl [GSK579289A] | 100 | 7.9 | 1 | 59 | 100 | 94 | 92 | 86 | 100 | 69 | 100 | 82 | 76 | 83 | 100 | 100 | 38 | 75 | 96 | 79
Cc1cc(O)cc(C)c1/C=C/c1cncc(C(N)=O)c1 [GW435821X] | 38 | 100 | 92 | 100 | 57 | 38 | 88 | 100 | 85 | 98 | 94 | 69 | 100 | 100 | 74 | 100 | 100 | 74 | 91 | 98
COc1cc(/C=N/Nc2ncnc3[nH]ncc23)ccc1O [GW578748X] | 87 | 100 | 36 | 100 | 22 | 39 | 97 | 91 | 98 | 32 | 95 | 100 | 57 | 60 | 51 | 100 | 32 | 51 | 80 | 77
